Screening data (PubChem)
Shiga inhibitor: blocks Shiga toxin action in Vero cells; AID 2315; 290,000 compounds, 9.2% hits; inhibition, % at 38.7 µM; Vero cells, Shiga toxin protein synthesis inhibition reporter; in the data active = inhibition mostly above about 28%, no sharp cut-off; inactive = mostly below about 43%; note: 0% is about no effect
Sm TGR block: S. mansoni TGR enzyme inhibition; purified TGR, DTNB reduction, TNB absorbance 405 nm; Potency, µM (titrated, usually from 114 µM), inactives show at the highest dose activity change, negative = inhibition, usual class: inhibitors; 360,000 compounds, 3% hits; AID 485364; note: potency is the fitted concentration of half-maximal effect; % is set by controls: 0 for no effect and ±100 for the full control effect; nearly all actives have a fitted effect of over 60% in size
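TGR 20 nM + NADPH 100 uM (dispensed conc.), cpd preinc 15 min RT; start with NADPH (500 uM addition) then DTNB (15 mM addition). Kinetic TNB absorbance, 405 nm filter. Four-parameter Hill fit across titration.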
TbPYK inhibitor: blocks Trypanosoma brucei pyruvate kinase. TbPYK enzyme, Kinase-Glo Plus ATP luminescence, 45 min. Potency, µM (highest dose often 76.8 µM), for the others: top-dose activity, negative = inhibition, actives largely listed as inhibitors. 410,000 compounds, 0.12% hits. AID 624173; note: potency is the fitted concentration of half-maximal effect; % is set by controls: 0 for no effect and ±100 for the full control effect; nearly all actives have a fitted effect of over 50% in size
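In this concentration-response screen, enzyme-free wells defined baseline while DMSO plates tracked drift. Each reaction combined TbPYK, substrate, compound and 130 uM ADP for 45 min at room temperature. Kinase-Glo Plus luminescence gave the signal.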
Cycloheximide cs: counter-screen for Shiga toxin inhibitors: cycloheximide protein synthesis inhibition | 300,000 compounds, 12% hits | cell reporter, cycloheximide protein synthesis inhibition counterscreen | AID 2314 | max response, %; in the data active = max response mostly above about 13%, no sharp cut-off; inactive = mostly below about 14%; note: read at 38.3 µM for the half of the compounds with a filed dose; 0% is about no effect
LmPK inh: blocks Leishmania mexicana pyruvate kinase activity | purified LmPK, Kinase-Glo ATP luminescence, 1 h | AID 1721 | Q27686 | Potency, µM (titrated, usually from 57.5 µM), for inactives: top-dose activity change, negative = inhibition, usual class: inhibitors | 290,000 compounds, 0.37% hits; note: potency is the fitted concentration of half-maximal effect; % is set by controls: 0 for no effect and ±100 for the full control effect
Target sequence (Q27686 whole entry, looked up): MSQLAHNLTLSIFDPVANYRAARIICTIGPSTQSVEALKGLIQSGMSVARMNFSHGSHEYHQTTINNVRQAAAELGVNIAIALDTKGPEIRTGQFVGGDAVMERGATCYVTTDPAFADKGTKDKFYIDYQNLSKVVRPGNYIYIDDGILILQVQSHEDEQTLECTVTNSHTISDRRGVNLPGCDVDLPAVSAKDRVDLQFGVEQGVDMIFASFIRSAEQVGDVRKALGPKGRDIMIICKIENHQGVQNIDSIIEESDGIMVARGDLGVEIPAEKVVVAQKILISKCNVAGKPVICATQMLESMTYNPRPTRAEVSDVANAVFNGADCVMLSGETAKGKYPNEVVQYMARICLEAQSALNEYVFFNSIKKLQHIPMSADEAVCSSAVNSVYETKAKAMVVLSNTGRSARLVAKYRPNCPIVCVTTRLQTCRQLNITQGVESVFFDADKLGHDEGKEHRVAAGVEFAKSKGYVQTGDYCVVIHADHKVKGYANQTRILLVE
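0.1 nM LmPK, 0.5 mM PEP, 0.1 mM ADP; 50 mM imidazole pH 7.2, 7 mM MgCl2, 50 mM KCl; 1 h RT. Kinase-Glo luminescence readout, normalized to no-enzyme (full inhibition) and uninhibited wells.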
Giardia FBPA inh-1: blocks Giardia fructose-bisphosphate aldolase activity | AID 2451 | 290,000 compounds, 0.71% hits | Potency, µM (series often up to 59.6 µM), inactives show at the highest dose activity, negative = inhibition, most hits filed as inhibitors | purified Giardia FBPA; note: potency is the fitted concentration of half-maximal effect; % is set by controls: 0 for no effect and ±100 for the full control effect; nearly all actives have a fitted effect of over 55% in size
Target sequence (A8B2U2 whole entry, looked up): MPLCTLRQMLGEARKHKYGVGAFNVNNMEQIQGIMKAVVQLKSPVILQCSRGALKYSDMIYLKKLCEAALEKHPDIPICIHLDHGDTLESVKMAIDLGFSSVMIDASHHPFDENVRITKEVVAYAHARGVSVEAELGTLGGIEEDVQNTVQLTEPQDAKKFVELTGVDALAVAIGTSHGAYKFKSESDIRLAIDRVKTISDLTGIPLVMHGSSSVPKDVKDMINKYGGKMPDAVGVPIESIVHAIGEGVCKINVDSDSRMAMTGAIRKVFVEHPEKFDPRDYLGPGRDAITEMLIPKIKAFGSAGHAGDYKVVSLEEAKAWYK
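Giardia FBPA (40 nM reagent) was preincubated 10 min at RT with compound (up to 57.5 uM final), then substrate plus GAPDH/TPI/NAD/arsenate coupling system with diaphorase/resazurin was added; resorufin fluorescence (525/598 nm) was read after 20 min.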
Giardia growth: blocks growth of Giardia lamblia trophozoites. shares compounds with Giardia FBPA inh-1. Potency, µM (doses to about 57.5 µM), without a hit: at the highest dose activity change, negative = inhibition, most hits filed as inhibitors. Giardia lamblia trophozoite growth inhibition. 1,500 compounds, 5% hits. AID 2785;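 note: potency is the fitted concentration of half-maximal effect; trophozoites exposed to compound for 48 h at 37 °C; % is set by controls: 0 for no effect and ±100 for the full control effect; nearly all actives have a fitted effect of over 70% in size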
Mammal cell tox: counter-screen for Giardia aldolase inhibitors: mammalian cell toxicity | 1,500 compounds, 4% hits | Potency, µM (highest dose often 57.5 µM), without a hit: at the highest dose viability change, negative = toxicity, actives largely listed as inhibitors | mammalian cell viability counter-screen, qHTS | AID 2786 | shares compounds with Giardia FBPA inh-1;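 note: Chinese hamster ovary cells used as mammalian cytotoxicity surrogate; viability measured as cellular ATP by luminescence; potency is the fitted concentration of half-maximal effect; compound exposure lasted 48 h before reading; % is set by controls: 0 for no effect and ±100 for the full control effect; nearly all actives have a fitted effect of over 60% in size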
Giardia FBPA inh-2: confirmation of Giardia fructose-bisphosphate aldolase inhibitors | shares compounds with Giardia FBPA inh-1 | purified Giardia aldolase enzyme activity, qHTS | Potency, µM (doses to about 57.5 µM), inactives show top-dose activity change, negative = inhibition, most hits filed as inhibitors | AID 2787 | 1,500 compounds, 5% hits; note: potency is the fitted concentration of half-maximal effect; % is set by controls: 0 for no effect and ±100 for the full control effect; nearly all actives have a fitted effect of over 45% in size
Rabbit aldolase: selectivity test for Giardia aldolase inhibitors: rabbit aldolase | 1,500 compounds, 4% hits | shares compounds with Giardia FBPA inh-1 | Rabbit muscle FBPA enzyme inhibition, selectivity counter-screen | AID 2794 | Potency, µM (top dose mostly 57.5 µM), for inactives: at the highest dose activity, negative = inhibition, usual class: inhibitors; note: potency is the fitted concentration of half-maximal effect; % is set by controls: 0 for no effect and ±100 for the full control effect; nearly all actives have a fitted effect of over 60% in size
GAPDH coupling: counter-screen for Giardia aldolase inhibitors: GAPDH coupling enzyme; 1,500 compounds, 6% hits; shares compounds with Giardia FBPA inh-1; GAPDH coupling enzyme counterscreen, biochemical, qHTS; AID 2795; Potency, µM (top dose mostly 57.5 µM), for the others: at the highest dose activity change, negative = inhibition, most hits filed as inhibitors; note: potency is the fitted concentration of half-maximal effect; % is set by controls: 0 for no effect and ±100 for the full control effect; nearly all actives have a fitted effect of over 55% in size
Numbers without * were called inactive; ! = not confirmed by another sample; [ ] = remark or other dose. Shown is part of a subset that was picked to be rich in hits. Unless noted, calls come from the whole dose curve; as a rule, active = well fitted curve in the direction sought with a large enough effect; inconclusive = small, poorly fitted or top-dose-only effect, or another doubt; inactive = no such curve, though single readings can be large; an effect the other way counts as inactive or inconclusive.

`CC1CN(c2ccc(Cl)cc2)c2nc3c(c(=O)[nH]c(=O)n3C)n2C1` (stereo not drawn) gave Shiga inhibitor -1, Sm TGR block -2%, TbPYK inhibitor 0%, Cycloheximide cs -3, LmPK inh -4% and Giardia FBPA inh-1 3%.
`COc1ccc(Cn2c(=O)c3oc4ccccc4c3n(Cc3ccc(Cl)cc3)c2=O)cc1` gave Sm TGR block 3% and TbPYK inhibitor 0%.
Screening O=C1CN(C(=O)CC2C(=O)NCCN2Cc2ccccc2C(F)(F)F)CCN1 (stereo not drawn) returned Shiga inhibitor -35, Sm TGR block -33%, TbPYK inhibitor -1%, Cycloheximide cs -3 and LmPK inh -8%.
For CCOC(=O)c1c(NC(=O)CC)sc2c1CCN(Cc1ccccc1)C2 the results were Shiga inhibitor -4, Sm TGR block 2%, TbPYK inhibitor 0%, Cycloheximide cs -4, LmPK inh 3%, Giardia FBPA inh-1 11µM*, Giardia growth inconclusive, Mammal cell tox -17%, Giardia FBPA inh-2 5%, Rabbit aldolase 11% and GAPDH coupling -9%.
CC1CC(C)CN(C(=O)C(C)N(C)CC(=O)Nc2ccc(Cl)cc2)C1 (stereo not drawn) was read as Shiga inhibitor -14, Sm TGR block -9%, TbPYK inhibitor 42%, Cycloheximide cs -7, LmPK inh -1%, Giardia FBPA inh-1 20µM*, Giardia growth -5%, Mammal cell tox -12%, Giardia FBPA inh-2 -2%, Rabbit aldolase 5% and GAPDH coupling 6%.
For Cc1ccc(-n2c(=S)[nH]c3[nH]ncc3c2=O)cc1 the results were Shiga inhibitor 1, Sm TGR block -2%, TbPYK inhibitor inconclusive, Cycloheximide cs 13, LmPK inh -8%, Giardia FBPA inh-1 16µM*, Giardia growth 27%, Mammal cell tox -1%, Giardia FBPA inh-2 -3%, Rabbit aldolase 3% and GAPDH coupling -10%.
CCN(CCNCC(O)COc1ccccc1C(C)C)c1cccc(C)c1 (stereo not drawn) was read as Shiga inhibitor -7, Sm TGR block 9%, TbPYK inhibitor 19%, Cycloheximide cs -4, LmPK inh -6%, Giardia FBPA inh-1 22µM*, Giardia growth 12%, Mammal cell tox -26%, Giardia FBPA inh-2 -5%, Rabbit aldolase 0% and GAPDH coupling -16%.
`COc1ccc(C)cc1-n1[nH]nnc1=S` gave Shiga inhibitor -19, Sm TGR block 2%, TbPYK inhibitor -17%, Cycloheximide cs 0, LmPK inh 3%, Giardia FBPA inh-1 14µM*, Giardia growth -47%, Mammal cell tox 16%, Giardia FBPA inh-2 3%, Rabbit aldolase 7% and GAPDH coupling 13%.
For O=C1O[C@H]2[C@@H](OC(O)[C@@H]2O)[C@H]1O (stereo partly drawn) the results were TbPYK inhibitor -6%.
`CCN(CC)c1ccc2c(C)c(Cl)c(=O)oc2c1` gave Shiga inhibitor 24, Sm TGR block 11%, TbPYK inhibitor -3%, Cycloheximide cs 10, LmPK inh -12%, Giardia FBPA inh-1 18µM*, Giardia growth -3%, Mammal cell tox -1%, Giardia FBPA inh-2 -1%, Rabbit aldolase 9% and GAPDH coupling -2%.
COC(=O)c1sc(NC(=S)NC(=O)c2cccc(Br)c2)nc1C was read as Shiga inhibitor 70*, Sm TGR block -26%, TbPYK inhibitor 1%, Cycloheximide cs 34*, LmPK inh -6%, Giardia FBPA inh-1 11µM*, Giardia growth 53%, Mammal cell tox -1%, Giardia FBPA inh-2 8%, Rabbit aldolase 5% and GAPDH coupling 19%.
Screening Cc1c2cnn(CC(=O)NC(C)C)c(=O)c2c(C)n1Cc1cccc(Cl)c1 returned Sm TGR block -1% and TbPYK inhibitor -1%.
For C[N+](C)=C1SCC(C)(/C=N/O)S1 (stereo not drawn) the results were Shiga inhibitor -22, Sm TGR block -30%, TbPYK inhibitor 5%, Cycloheximide cs -1, LmPK inh -2%, Giardia FBPA inh-1 14µM*, Giardia growth 58%, Mammal cell tox -10%, Giardia FBPA inh-2 0%, Rabbit aldolase 12% and GAPDH coupling 1%.
`Cc1cccc(Cc2cnc(N3C(=N)SC(C)C3=O)s2)c1` (stereo not drawn) gave Shiga inhibitor 16, Sm TGR block 1%, TbPYK inhibitor 1%, Cycloheximide cs -4, LmPK inh 11%, Giardia FBPA inh-1 13µM*, Giardia growth 13µM*, Mammal cell tox 8%, Giardia FBPA inh-2 7%, Rabbit aldolase 1% and GAPDH coupling 4%.
COC(=O)c1ccccc1NC(=O)Nc1cc(C)ccn1 was read as Shiga inhibitor -5, TbPYK inhibitor 2%, Cycloheximide cs 2, LmPK inh -1% and Giardia FBPA inh-1 3%.
Screening Cc1cc(C(=O)NNS(=O)(=O)c2cc(C(=O)O)ccc2Cl)c(C)n1-c1ccccc1 returned Sm TGR block -33% and TbPYK inhibitor -9%.
CCOC(=O)c1oc2ccc(S(=O)(=O)n3nc(-c4ccc(Br)cc4)cc3N)cc2c1C was read as Sm TGR block -1% and TbPYK inhibitor 2%.
N#Cc1c(N)sc(=S)c2c1CCN(Cc1ccccc1)C2 was read as Shiga inhibitor -11, Sm TGR block inconclusive, Cycloheximide cs -1, LmPK inh 1%, Giardia FBPA inh-1 1.3µM*, Giardia growth 15%[38.3 µM], Mammal cell tox -8%, Giardia FBPA inh-2 32µM*, Rabbit aldolase inconclusive and GAPDH coupling 32µM*.
Screening Cc1cc(C)n(-c2ccc([N+](=O)[O-])cc2-c2nn[nH]n2)n1 returned Shiga inhibitor 3, Sm TGR block 1%, TbPYK inhibitor 7%, Cycloheximide cs 7, LmPK inh 3% and Giardia FBPA inh-1 inconclusive.
